Publication PMC7862700, “An all-to-all approach to the identification of sequence-specific readers for epigenetic DNA modifications on cytosine”

Tests used:
Assay in all cases: DAPPL (digital affinity profiling via proximity ligation, sequencing); 10 mM Tris-HCl pH 7.5, 50 mM NaCl, 1 mM DTT, 4% glycerol, room temperature, 30 min; GST-TFs on glutathione beads, 16-mer random dsDNA library, 0.1% formaldehyde crosslink after washing; high values mean tight binding
Conditions in all cases: protein: recombinant; tags: N-terminal GST; dsDNA, one strand shown
FLI1 = target: T1, FLI1 (Homo sapiens, UniProt Q01543 1-452)
T1 sequence: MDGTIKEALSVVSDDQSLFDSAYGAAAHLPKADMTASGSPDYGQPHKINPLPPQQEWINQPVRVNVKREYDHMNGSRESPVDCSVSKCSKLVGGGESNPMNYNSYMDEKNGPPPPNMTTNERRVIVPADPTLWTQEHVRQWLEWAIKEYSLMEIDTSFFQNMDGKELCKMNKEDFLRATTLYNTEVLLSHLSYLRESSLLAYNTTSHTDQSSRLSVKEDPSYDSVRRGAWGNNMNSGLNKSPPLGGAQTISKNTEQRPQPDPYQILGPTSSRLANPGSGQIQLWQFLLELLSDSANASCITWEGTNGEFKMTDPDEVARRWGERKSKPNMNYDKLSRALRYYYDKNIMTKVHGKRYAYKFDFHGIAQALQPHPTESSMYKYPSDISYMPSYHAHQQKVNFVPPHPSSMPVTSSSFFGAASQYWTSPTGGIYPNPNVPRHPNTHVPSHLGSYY
Method in brief: (§1)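 Human transcription factors carrying a GST fusion were produced in yeast, bound to glutathione beads, tagged with DNA barcodes and pooled together with a tag-only sample. Each pool was held with 200 nmole of a random double-stranded 16-mer DNA library in Tris/NaCl/DTT/glycerol buffer for 30 min at room temperature, then washed, crosslinked in 0.1% formaldehyde, proximity-ligated with BsaI/T4 ligase (1 h, 37 °C), PCR-amplified and sequenced on an Illumina NextSeq500. Binding signal is the read frequency of each hexamer for a given factor divided by its frequency in the tag-only sample.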

ELK1 = target: T2, ELK1 (Homo sapiens, UniProt P19419 1-428)
T2 sequence: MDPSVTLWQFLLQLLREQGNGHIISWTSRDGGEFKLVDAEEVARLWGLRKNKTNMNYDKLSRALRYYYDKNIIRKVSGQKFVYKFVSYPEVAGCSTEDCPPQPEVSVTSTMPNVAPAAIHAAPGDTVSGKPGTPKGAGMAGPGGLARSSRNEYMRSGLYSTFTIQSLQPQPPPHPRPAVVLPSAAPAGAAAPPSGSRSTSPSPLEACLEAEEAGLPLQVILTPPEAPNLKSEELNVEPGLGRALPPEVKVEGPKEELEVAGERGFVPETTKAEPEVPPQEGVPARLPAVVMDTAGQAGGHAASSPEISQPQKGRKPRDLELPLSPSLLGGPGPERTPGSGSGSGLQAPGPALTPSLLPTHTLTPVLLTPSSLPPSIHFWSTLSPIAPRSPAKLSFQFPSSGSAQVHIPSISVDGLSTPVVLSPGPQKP
Method in brief: as §1

ERG = target: T3, ERG (Homo sapiens, UniProt P11308 1-479)
T3 sequence: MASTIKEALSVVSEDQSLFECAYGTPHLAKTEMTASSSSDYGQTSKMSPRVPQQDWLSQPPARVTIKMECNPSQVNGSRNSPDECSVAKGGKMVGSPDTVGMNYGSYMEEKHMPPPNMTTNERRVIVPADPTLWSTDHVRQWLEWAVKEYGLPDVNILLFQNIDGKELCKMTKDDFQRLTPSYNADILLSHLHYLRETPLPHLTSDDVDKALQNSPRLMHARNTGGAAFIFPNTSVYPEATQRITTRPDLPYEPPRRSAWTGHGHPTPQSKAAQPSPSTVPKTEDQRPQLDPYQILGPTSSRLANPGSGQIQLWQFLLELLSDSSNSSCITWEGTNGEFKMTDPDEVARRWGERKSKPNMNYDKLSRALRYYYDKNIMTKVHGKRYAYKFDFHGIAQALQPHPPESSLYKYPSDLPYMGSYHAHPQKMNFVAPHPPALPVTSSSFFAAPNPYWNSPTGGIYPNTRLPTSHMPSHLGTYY
Method in brief: as §1

ELF1 = ELF1 (Homo sapiens, UniProt P32519 1-619)
Method in brief: as §1

EHF = target: T4, EHF (Homo sapiens, UniProt Q9NZC4 1-300)
T4 sequence: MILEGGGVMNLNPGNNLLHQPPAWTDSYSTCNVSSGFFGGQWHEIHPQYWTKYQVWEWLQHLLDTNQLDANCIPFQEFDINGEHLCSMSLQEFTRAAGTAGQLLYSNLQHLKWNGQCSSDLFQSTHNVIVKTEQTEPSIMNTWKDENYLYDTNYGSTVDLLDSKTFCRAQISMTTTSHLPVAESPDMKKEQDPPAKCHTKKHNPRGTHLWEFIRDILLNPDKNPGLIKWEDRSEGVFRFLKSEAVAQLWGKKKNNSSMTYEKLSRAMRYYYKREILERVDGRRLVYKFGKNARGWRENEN
Method in brief: as §1

SPI1 = SPI1 (Homo sapiens, UniProt P17947 1-270)
Method in brief: as §1

ELK3 = target: T5, ELK3 (Homo sapiens, UniProt P41970 1-407)
T5 sequence: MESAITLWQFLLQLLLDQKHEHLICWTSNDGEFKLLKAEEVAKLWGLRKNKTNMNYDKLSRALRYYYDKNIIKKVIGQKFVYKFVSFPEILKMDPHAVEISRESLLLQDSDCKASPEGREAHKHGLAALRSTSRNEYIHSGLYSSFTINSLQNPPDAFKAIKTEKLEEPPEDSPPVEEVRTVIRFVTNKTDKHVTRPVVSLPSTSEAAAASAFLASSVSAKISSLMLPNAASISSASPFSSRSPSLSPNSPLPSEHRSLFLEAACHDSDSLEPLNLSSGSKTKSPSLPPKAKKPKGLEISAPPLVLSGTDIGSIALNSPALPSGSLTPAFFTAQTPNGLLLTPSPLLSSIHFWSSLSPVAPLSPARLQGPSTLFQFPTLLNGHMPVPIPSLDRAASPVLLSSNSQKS
Method in brief: as §1

ELF4 = ELF4 (Homo sapiens, UniProt Q99607 1-663)
Method in brief: as §1

ETV2 = target: T6, ETV2 (Homo sapiens, UniProt O00321 1-342)
T6 sequence: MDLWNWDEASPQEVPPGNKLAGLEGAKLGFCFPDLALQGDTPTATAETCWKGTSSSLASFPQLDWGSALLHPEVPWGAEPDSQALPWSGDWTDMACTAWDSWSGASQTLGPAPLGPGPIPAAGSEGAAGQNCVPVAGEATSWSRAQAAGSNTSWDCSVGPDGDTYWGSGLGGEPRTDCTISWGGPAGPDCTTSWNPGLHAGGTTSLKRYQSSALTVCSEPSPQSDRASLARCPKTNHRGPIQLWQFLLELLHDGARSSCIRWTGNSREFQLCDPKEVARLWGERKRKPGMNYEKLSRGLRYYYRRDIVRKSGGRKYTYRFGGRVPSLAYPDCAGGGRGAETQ
Method in brief: as §1

ETV3L = target: T7, ETV3L (Homo sapiens, UniProt Q6ZN32 1-361)
T7 sequence: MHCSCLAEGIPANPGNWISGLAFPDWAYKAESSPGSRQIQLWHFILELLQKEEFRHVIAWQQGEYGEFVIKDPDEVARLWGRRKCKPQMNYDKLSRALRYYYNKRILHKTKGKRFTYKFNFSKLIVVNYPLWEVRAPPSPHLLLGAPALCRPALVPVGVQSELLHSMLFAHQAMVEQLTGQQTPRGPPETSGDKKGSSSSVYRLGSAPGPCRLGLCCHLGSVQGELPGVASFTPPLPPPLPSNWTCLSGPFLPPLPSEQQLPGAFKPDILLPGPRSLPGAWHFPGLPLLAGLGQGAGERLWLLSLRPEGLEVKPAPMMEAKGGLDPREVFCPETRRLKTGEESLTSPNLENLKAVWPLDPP
Method in brief: as §1

ETV6 = ETV6 (Homo sapiens, UniProt P41212 1-452)
Method in brief: as §1

SPIB = SPIB (Homo sapiens, UniProt Q01892 1-262)
Method in brief: as §1

ETV7 = target: T8, ETV7 (Homo sapiens, UniProt Q9Y603 1-341)
T8 sequence: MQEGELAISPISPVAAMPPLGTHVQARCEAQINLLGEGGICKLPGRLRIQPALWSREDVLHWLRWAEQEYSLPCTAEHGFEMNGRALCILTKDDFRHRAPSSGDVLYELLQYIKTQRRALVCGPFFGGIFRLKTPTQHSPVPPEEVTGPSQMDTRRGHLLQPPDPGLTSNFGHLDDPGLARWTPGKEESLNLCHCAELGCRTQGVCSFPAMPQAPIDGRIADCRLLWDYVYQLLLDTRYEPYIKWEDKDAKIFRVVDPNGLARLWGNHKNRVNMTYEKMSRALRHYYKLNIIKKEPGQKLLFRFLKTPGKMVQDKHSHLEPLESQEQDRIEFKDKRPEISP
Method in brief: as §1

ELF1, sequence (P32519 whole entry): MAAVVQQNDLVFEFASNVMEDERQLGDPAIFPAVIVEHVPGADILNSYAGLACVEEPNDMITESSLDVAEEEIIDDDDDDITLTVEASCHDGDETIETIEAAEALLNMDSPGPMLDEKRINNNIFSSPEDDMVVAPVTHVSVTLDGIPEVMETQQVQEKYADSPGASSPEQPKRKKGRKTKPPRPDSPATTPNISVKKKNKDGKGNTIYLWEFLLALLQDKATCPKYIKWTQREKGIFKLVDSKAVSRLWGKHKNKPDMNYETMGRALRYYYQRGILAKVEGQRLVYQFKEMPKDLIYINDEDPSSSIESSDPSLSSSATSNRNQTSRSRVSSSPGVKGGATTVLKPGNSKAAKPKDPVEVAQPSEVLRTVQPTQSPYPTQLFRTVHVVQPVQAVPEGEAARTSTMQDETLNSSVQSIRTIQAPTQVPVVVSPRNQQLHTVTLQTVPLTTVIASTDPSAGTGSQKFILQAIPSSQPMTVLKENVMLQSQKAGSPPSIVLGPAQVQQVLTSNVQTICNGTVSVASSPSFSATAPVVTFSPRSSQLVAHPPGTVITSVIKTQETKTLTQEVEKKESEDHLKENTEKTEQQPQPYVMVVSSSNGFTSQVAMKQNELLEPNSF
ELF4, sequence (Q99607 whole entry): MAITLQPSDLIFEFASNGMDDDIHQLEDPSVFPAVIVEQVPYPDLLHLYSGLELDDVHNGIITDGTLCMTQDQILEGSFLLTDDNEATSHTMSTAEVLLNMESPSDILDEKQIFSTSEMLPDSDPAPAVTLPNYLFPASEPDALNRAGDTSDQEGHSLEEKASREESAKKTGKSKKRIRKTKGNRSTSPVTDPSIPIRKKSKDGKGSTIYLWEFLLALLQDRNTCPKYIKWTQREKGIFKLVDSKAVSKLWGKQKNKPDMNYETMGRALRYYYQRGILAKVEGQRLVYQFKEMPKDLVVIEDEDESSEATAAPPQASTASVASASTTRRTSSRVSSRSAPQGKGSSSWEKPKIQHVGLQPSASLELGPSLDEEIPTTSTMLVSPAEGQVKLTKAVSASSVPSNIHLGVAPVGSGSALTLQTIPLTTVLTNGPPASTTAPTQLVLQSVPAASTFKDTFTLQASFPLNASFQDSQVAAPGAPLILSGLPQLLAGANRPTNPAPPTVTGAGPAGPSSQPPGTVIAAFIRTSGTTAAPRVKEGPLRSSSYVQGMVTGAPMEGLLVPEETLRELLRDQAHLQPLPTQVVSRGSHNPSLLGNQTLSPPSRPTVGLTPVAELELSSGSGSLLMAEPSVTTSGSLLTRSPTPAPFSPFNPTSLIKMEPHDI
ETV6, sequence (P41212 whole entry): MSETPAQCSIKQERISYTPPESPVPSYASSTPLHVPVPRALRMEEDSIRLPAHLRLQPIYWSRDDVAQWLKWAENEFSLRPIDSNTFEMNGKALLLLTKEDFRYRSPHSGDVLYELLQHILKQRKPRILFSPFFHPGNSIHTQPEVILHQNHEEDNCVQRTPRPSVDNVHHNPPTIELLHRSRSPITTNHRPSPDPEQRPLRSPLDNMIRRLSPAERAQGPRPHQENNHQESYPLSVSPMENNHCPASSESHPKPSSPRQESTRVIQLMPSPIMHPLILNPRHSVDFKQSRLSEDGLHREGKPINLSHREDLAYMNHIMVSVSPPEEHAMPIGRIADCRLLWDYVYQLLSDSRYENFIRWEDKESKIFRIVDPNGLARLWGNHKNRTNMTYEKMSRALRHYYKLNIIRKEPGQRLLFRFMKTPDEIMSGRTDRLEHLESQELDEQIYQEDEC
SPIB, sequence (Q01892 whole entry): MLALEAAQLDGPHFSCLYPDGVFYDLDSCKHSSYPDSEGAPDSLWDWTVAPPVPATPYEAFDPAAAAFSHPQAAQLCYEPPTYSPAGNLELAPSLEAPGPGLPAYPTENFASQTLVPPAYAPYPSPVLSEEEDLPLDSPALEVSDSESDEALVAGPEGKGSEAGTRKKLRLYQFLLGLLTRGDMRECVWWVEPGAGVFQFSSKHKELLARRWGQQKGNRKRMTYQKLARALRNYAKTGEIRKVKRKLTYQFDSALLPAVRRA

**Q.** Which binding signal (FLI1) does the source give for CCATGG here?
**A.** 1.08 fold enrichment (6-mer frequency, TF over GST control)

**Q.** What about the binding signal (ELK1) of the same sequence?
**A.** 1.05 fold enrichment (6-mer frequency, TF over GST control)

**Q.** And the binding signal (ERG)?
**A.** 1.08 fold enrichment (6-mer frequency, TF over GST control)

**Q.** And the binding signal (ELF1)?
**A.** 1 fold enrichment (6-mer frequency, TF over GST control)

**Q.** What about the binding signal (EHF) of the same sequence?
**A.** 1.06 fold enrichment (6-mer frequency, TF over GST control)

**Q.** And the binding signal (SPI1)?
**A.** 1.05 fold enrichment (6-mer frequency, TF over GST control)

**Q.** What about the binding signal (ELK3) of the same sequence?
**A.** 1.06 fold enrichment (6-mer frequency, TF over GST control)

**Q.** What about the binding signal (ELF4) of the same sequence?
**A.** 1.06 fold enrichment (6-mer frequency, TF over GST control)

**Q.** What about the binding signal (ETV2) of the same sequence?
**A.** 1.05 fold enrichment (6-mer frequency, TF over GST control)

**Q.** And the binding signal (ETV3L)?
**A.** 1.02 fold enrichment (6-mer frequency, TF over GST control)

**Q.** What about the binding signal (ETV6) of the same sequence?
**A.** 1.03 fold enrichment (6-mer frequency, TF over GST control)

**Q.** With CAAAGT as the sequence, how does the binding signal (FLI1) read?
**A.** 1.01 fold enrichment (6-mer frequency, TF over GST control)

**Q.** And the binding signal (ELF1)?
**A.** 1.03 fold enrichment (6-mer frequency, TF over GST control)

**Q.** What about the binding signal (SPIB) of the same sequence?
**A.** 1.04 fold enrichment (6-mer frequency, TF over GST control)

**Q.** What about the binding signal (ELK3) of the same sequence?
**A.** 1.06 fold enrichment (6-mer frequency, TF over GST control)

**Q.** And the binding signal (ELF4)?
**A.** 1.03 fold enrichment (6-mer frequency, TF over GST control)

**Q.** And the binding signal (ETV7)?
**A.** 1 fold enrichment (6-mer frequency, TF over GST control)
